The supplement of paper PMC3334620
In all, about 33,000 sequences were measured (“E-score (-0.5 to 0.5)”: median about -0.021, highest 2% from about 0.32 on). The full list was thinned out, with the highest values kept by preference.

The sequences below were run against T1, Zap1 (UniProt P47043) (assay: PBM E-score (8-mer binding enrichment) (E-score (-0.5 to 0.5)); higher = stronger / more preferred TF binding). Conditions: protein concentration: 200 nM; construct: GST-full length.
T1 sequence: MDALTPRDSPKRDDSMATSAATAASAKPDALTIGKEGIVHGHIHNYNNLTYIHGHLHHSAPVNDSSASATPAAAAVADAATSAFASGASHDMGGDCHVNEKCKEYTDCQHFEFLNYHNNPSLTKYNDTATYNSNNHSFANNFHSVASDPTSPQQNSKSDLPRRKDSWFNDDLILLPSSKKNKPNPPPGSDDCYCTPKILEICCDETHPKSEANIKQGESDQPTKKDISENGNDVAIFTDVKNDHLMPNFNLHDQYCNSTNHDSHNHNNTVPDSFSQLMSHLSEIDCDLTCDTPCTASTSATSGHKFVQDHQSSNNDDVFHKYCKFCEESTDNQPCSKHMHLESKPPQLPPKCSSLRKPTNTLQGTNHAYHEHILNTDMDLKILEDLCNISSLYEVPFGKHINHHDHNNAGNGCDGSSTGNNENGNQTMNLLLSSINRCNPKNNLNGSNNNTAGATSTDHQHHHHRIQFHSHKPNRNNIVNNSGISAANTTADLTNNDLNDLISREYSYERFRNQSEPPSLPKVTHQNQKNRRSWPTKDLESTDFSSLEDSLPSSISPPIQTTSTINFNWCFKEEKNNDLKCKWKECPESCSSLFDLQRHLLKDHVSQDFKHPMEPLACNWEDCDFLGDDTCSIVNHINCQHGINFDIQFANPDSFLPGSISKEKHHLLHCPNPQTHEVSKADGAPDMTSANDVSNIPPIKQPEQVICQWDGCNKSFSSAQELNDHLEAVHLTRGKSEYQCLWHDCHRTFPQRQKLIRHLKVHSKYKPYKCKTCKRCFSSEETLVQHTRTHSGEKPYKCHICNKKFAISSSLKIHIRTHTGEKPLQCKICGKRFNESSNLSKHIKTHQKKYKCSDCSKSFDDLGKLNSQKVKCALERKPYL
Summary of the method: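 Full-length yeast transcription factors or their DNA-binding domains, GST-tagged and expressed with PURExpress, were applied at about 100-200 nM to universal all-10-mer Agilent arrays. These arrays had been made double-stranded by primer extension on fresh or once-stripped slides. Detection used fluorescent anti-GST, normalisation used masliner, and E-scores for ungapped eight-base words pooled with reverse complements came from the Universal PBM Analysis Suite.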

Sequence	PBM E-score
CCCAAAGG	0.23
ACTAACCC	0.271
GAATGGCC	0.188
GAGTCTTA	-0.368
GGTTATCA	0.445
AGGGTATA	0.407
CTTTCGCC	-0.179
CACAACCC	0.414
ATGGGTAG	0.238
AGTTGTTA	0.161
ACCCACCC	0.373
AACCATTA	0.365
AGTCCTCG	-0.272
AAGAACTC	0.0396
TCAGCGAA	-0.107
GAGTGCAA	0.0286
ATTCACTC	-0.105
GCTAAAAC	0.0736
CCGGGGTC	0.348
AATAACGT	0.0381
CCCCACGC	-0.0232
GCTTCCGA	-0.0201
ATGGGGTG	0.143
AAAGGTCC	0.245
ACCCTCCC	0.339

Sequence	PBM E-score
CACAACAA	0.0567
ACTCTCGG	0.0208
CAAAGGTC	0.314
CTCAACCA	0.00637
TATCGACA	0.0537
CATGACGC	-0.108
GCGCACAC	-0.234
AATAACCA	0.445
GCGGTTAC	0.452
AACCTCCA	0.0742
AGTTTGCA	-0.0409
TAACCGTA	0.31
ATTACCTA	0.216
GTGCACGA	0.0644
ATTTCTGG	0.0521
AACTAAGG	0.017
AGGGTCCG	-0.0112
AACGGTCG	0.114
GACCGCGA	0.259
GCCGCATA	0.102
GCAACCCC	0.342
CGCTTTAG	-0.136
GGAGACGA	-0.032
GACAAACC	0.124
CAGCTGGA	-0.131

Sequence	PBM E-score
ACCCTTCA	0.341
GACTCTCC	-0.236
CGTTACAC	0.0157
AACTTGCT	-0.17
GCCTTGAA	0.0337
AACGCATT	0.0284
CTTCAGTA	0.0193
AGCTGTAG	-0.0501
ACCGCAAA	0.205
CACCCTCC	0.326
GGCCTTAA	0.319
AGTTGTGA	0.193
AGGACATG	-0.0235
ATTAATAA	0.21
AAGGTCGT	0.334
CGAGGGTA	0.371
CCGCGCGG	0.332
CAACCGAA	0.199
AGGTCATG	0.416
ATCCCTTA	0.0364
TATACTAA	0.0714
AGGATTAA	-0.0423
CGTTGTGA	-0.151
AACTACCC	0.391
AACCTAGG	0.232

Sequence	PBM E-score
AAAAGGTA	0.405
ACGCTTGA	0.0154
TACCAAAA	0.161
ACCTTGCG	0.284
ACCCCCAC	-0.286
CATGACCC	0.38
GGGGGTCA	-0.132
AATGAAGT	0.0905
GACCACAA	0.185
AGCTTTAT	-0.0486
GTGGTAAA	-0.0285
CCAGGTAC	0.17
AGTATCCG	-0.013
CGGTTGTA	0.153
ACCCAGCA	0.0307
GACCTCTA	0.318
AGATTAAA	0.2
ACGTGACC	0.249
AAAGGTTC	0.293
CTGGTAAC	0.255
AGGTCGTG	0.353
AGGTATAT	0.115
GTTATATA	0.359
AATAACCT	0.454
AGGTTGTG	0.349

Sequence	PBM E-score
GGTTTGTA	0.119
GATTCTAA	-0.0858
CACCCGGG	0.129
GACTGTGA	-0.0753
ACCAGCGC	-0.0562
GACCTAGC	-0.0032
GATAAACC	0.21
AGTTAAAC	0.0887
AAGGGGTA	0.334
AAATACCG	0.162
GGGGTCAA	0.266
CTCACATC	-0.0546
CTCACGAG	0.0376
CCCCTTGA	0.119
CCGGGTAC	0.348
GCGGGTTA	0.366
ATCGACCG	-0.132
CCCCGCGC	-0.138
GATGGTAA	0.171
AGTCATGA	0.0992
CGTACTCA	-0.0651
CAGGGTAA	0.354
GAAATCGA	-0.0672
GGAGTTAA	0.029
CAAACCAC	0.0159

Sequence	PBM E-score
GAACCTAA	0.194
CGCCCATC	-0.171
CTAGCTCC	-0.246
ATTGAATG	0.113
CCGGTACG	-0.136
ATGAGCAA	-0.0417
ACAACCAG	0.23
CCCCATAG	0.201
CACTGTAA	0.0817
CGAGCTAA	-0.031
GGTATCAC	0.0481
ATTATTTA	0.234
AAACAGTG	0.0759
CGAGTAAG	0.119
GGGGGTAA	-0.0883
GGTAACGA	0.294
AACCCAAT	0.187
CCACAAAG	0.34
CGGAACCC	0.326
GGGTCATA	0.432
GTAAATCA	0.207
CCCCCTGC	-0.372
CTAACCTC	0.305
TACAAGTA	0.0103
AAGAGGGA	-0.199

Sequence	PBM E-score
AAATGACC	0.317
GTGGTTGA	0.0163
GTTGTATA	0.117
ACGTACCT	-0.126
AACCTCTT	0.397
CCGTTACA	0.061
AAGGTAAA	0.187
TCCTTGAA	0.158
CGTGGCCA	0.0519
AGACAAAC	-0.0937
AAGGTTGA	0.149
AAATCCTC	-0.279
AATAGGGA	-0.0102
CGCCTCAA	-0.107
AGGTTAGA	0.185
AACCCTCG	0.292
AAATGGAG	-0.132
CTTCTCCC	-0.213
GGCCTTCA	0.167
CGCTATAG	-0.238
CTCAACCC	0.201
AGCATCTA	-0.248
